The record followed here is PubChem BioAssay (NCATS).

Records with an inconclusive call do not appear. The source made the active and inactive calls. Calls follow the shape of the dose curve; as a rule, active = well fitted curve in the direction sought with a large enough effect; inconclusive = small, poorly fitted or top-dose-only effect, or another doubt; inactive = no such curve, though single readings can be large; an effect the other way counts as inactive or inconclusive. Where a SMILES comes first, the peptide text is derived from it. [ ]: non-standard residue; d: D form. pGlu = O=C1CC[C@@H](C(=O)O)N1; Thz = O=C(O)[C@@H]1CSCN1

A short description of the first assay: qHTS assay for measurement of the activity of small molecule inhibitors on Zika virus induced Caspase-3 activity in human astrocytoma cells (AID 1224859).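 Also: plate controls were ZIKV-infected untreated cells for no effect and uninfected cells for full effect.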 The following applies: SNB-19 ZIKV-induced caspase-3/7, luminescence, 6 h; series mostly up to 45.7 µM; activity change, negative = inhibition: at the top concentration. An outline of the steps:
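Caspase activation in ZIKV-infected SNB-19 cells (2 FFU/cell, 6 h) measured by Caspase-Glo 3/7 luminescence after 30 min RT; compound pre-incubated 1 h; normalised to uninfected and infected controls.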
For `COC(=O)c1nc(Cl)c(Cl)nc1N`, the “activity change, negative = inhibition” value was 64.7% (inactive).
Regarding `CNCC[C@H](Oc1ccc(C(F)(F)F)cc1)c1ccccc1`, the “activity change, negative = inhibition” value is 1.17% (inactive).
As for `Ic1ccc(N2CCN(Cc3c[nH]c4ncccc34)CC2)cc1`, the “activity change, negative = inhibition” value was -6.39% (inactive).
Same read-out and setting: under `O=Cc1ccc(O)c(O)c1O` stands -6.15% (inactive); under `C=CC(=O)c1ccc(CCCCCC)cc1`, 8.69% (inactive); under `N=C1N=C(N)c2cc3ccccc3cc21`, 106% [at 92.8 µM] (inactive).

Another assay is described as follows: qHTS assay to identify small molecule inhibitors of chordoma cells - UCH-1 (AID 1259355). Also: nearly all actives have a fitted effect of over 55% in size. Also: potency is read from the fitted curve at half-maximal effect. As to activity, negative = inhibition: % is scaled to controls: 0 for no effect and ±100 for the full control effect. The following applies: UCH-1 chordoma viability, CellTiter-Glo, 48 h, combination, with auranofin plus four topoisomerase inhibitors; series mostly up to 46.1 µM; activity, negative = inhibition: at the top concentration. An outline of the steps:
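A 48hr growth-inhibition format: each drug tested at 15 concentrations together with added auranofin, camptothecin, doxorubicin, rubitecan and topotecan, with cell viability quantified as CellTiter-Glo luminescence.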
(In general: In qHTS, concentration-response curves come from the screen itself.)
`CC(=O)[C@]1(O)Cc2c(O)c3c(c(O)c2[C@@H](O[C@H]2C[C@H](N)[C@H](O)[C@H](C)O2)C1)C(=O)c1c(O)cccc1C3=O`: the Potency was 1.58 µM (active).
The same measure, in the same setting: as for `CC1(C)[C@@H](O)CC[C@]2(C)[C@H]3C(=O)C=C4[C@@H]5C[C@@](C)(C(=O)O)CC[C@]5(C)CC[C@@]4(C)[C@]3(C)CC[C@@H]12`, the entry is “inactive”.
Regarding `Nc1ccc(O)c(C(=O)O)c1`, the “activity, negative = inhibition” value was -19.3% (inactive).
Still for that read-out and setting: under `CC(=O)O[C@H]1C[C@@]2(C)[C@@H](C[C@@H](O)[C@H]3[C@@]4(C)CC[C@@H](O)[C@@H](C)[C@@H]4CC[C@@]32C)/C1=C(\CCC=C(C)C)C(=O)O` stands 10.8% (inactive); under `CC(C(=O)O)c1ccc2c(c1)[nH]c1ccc(Cl)cc12` (configuration not stated), -20.1% (inactive).
For the compound `COc1cc(/C=C/C(=O)CC(=O)/C=C/c2ccc(O)c(OC)c2)ccc1O`, the “activity, negative = inhibition” value was -0.648% (inactive).
In the case of `CO[C@H]1C[C@@H]2CC[C@@H](C)[C@@](O)(O2)C(=O)C(=O)N2CCCC[C@H]2C(=O)O[C@H]([C@H](C)C[C@@H]2CC[C@@H](O)[C@H](OC)C2)CC(=O)[C@H](C)C=C(C)[C@@H](O)[C@@H](OC)C(=O)[C@H](C)C[C@H](C)/C=C/C=CC=C1C`, the “activity, negative = inhibition” value is -13.8% (inactive).
With `C[S+](CC[C@H](N)C(=O)O)C[C@H]1O[C@@H](n2cnc3c(N)ncnc32)[C@H](O)[C@@H]1O` (some centres not stated), the Potency entry was “inactive”.
On to `CC1(C)[C@@H](O[C@H]2O[C@H](C(=O)O)[C@@H](O)[C@H](O)[C@H]2O[C@@H]2O[C@H](C(=O)O)[C@@H](O)[C@H](O)[C@H]2O)CC[C@]2(C)[C@H]3C(=O)C=C4[C@@H]5C[C@@](C)(C(=O)O)CC[C@]5(C)CC[C@@]4(C)[C@]3(C)CC[C@@H]12`, for which the “activity, negative = inhibition” value was -13% (inactive).
On the same count and under the same terms, as for `CC1(C)S[C@@H]2[C@H](NC(=O)[C@H](NC(=O)N3CCN(S(C)(=O)=O)C3=O)c3ccccc3)C(=O)N2[C@H]1C(=O)O`, the figure is -9.11% (inactive).
Still for that read-out and setting: as for `CC1(C)S[C@@H]2[C@H](NC(=O)[C@H](N)c3ccc(O)cc3)C(=O)N2[C@H]1C(=O)O`, the figure is -19.5% (inactive).
On to `CC[C@H]1OC(=O)[C@H](C)C(=O)[C@H](C)[C@@H](O[C@@H]2O[C@H](C)C[C@H](N(C)C)[C@H]2O)[C@](C)(OC)C[C@@H](C)C(=O)[C@H](C)[C@H]2N(CCCCn3cnc(-c4cccnc4)c3)C(=O)O[C@]12C`, for which the Potency entry is “inactive”.
On the same count and under the same terms, as for `Cc1onc(-c2c(F)cccc2Cl)c1C(=O)N[C@@H]1C(=O)N2[C@@H]1SC(C)(C)[C@@H]2C(=O)O`, the entry is “inactive”.
Still for that read-out and setting: under `O=C(O)COc1ccc(C(=O)c2cccs2)c(Cl)c1Cl` stands “inactive”.
Consider `COc1cc(/C=C/C(=O)N2CCN(CC(=O)N3CCCC3)CC2)cc(OC)c1OC`, for which the “activity, negative = inhibition” value is -10.1% (inactive).
On to `C=C(Nc1ccc(OCC)cc1)Nc1ccc(OCC)cc1`, for which the Potency result was “inactive”.
Regarding `C=CCN1C(=O)C(CC(C)C)NC1=S` (configuration not stated), the Potency result was “inactive”.
For the compound `COC(=O)[C@H]1[C@H]2C[C@@H]3c4[nH]c5cc(OC)ccc5c4CCN3C[C@H]2C[C@@H](OC(=O)/C=C/c2cc(OC)c(OC)c(OC)c2)[C@@H]1OC`, the “activity, negative = inhibition” value was 20.5% [at 20.6 µM] (inactive).
Consider `O=C(O)[C@H](O)[C@@H](O)[C@H](O)[C@H](O)CO`, for which the Potency entry was “inactive”.
Turning to `CCCCCC[C@@H](O)C/C=C\CCCCCCCC(=O)O`, the “activity, negative = inhibition” value is -4.8% (inactive).
For `CN1[C@@H]2CC[C@H]1CC(OC(=O)C(CO)c1ccccc1)C2` (some centres not stated), the Potency result is “inactive”.
Still for that read-out and setting: as for `CC[C@H]1OC(=O)[C@H](C)[C@@H](O[C@H]2C[C@@](C)(OC)[C@@H](O)[C@H](C)O2)[C@H](C)[C@@H](O[C@@H]2O[C@H](C)C[C@H](N(C)C)[C@H]2O)[C@](C)(O)C[C@@H](C)C(=O)[C@H](C)[C@@H](O)[C@]1(C)O`, the entry is “inactive”.
On to `O=C(O)[C@H](CC(=O)N1C[C@H]2CCCC[C@H]2C1)Cc1ccccc1`, for which the “activity, negative = inhibition” value was -2.51% (inactive).
With `CC1(C)C[C@@H]1C(=O)N/C(=C\CCCCSC[C@H](N)C(=O)O)C(=O)O`, the Potency entry is “inactive”.
As for `COc1cc(CNC(=O)CCCC/C=C/C(C)C)ccc1O`, the “activity, negative = inhibition” value is -17.7% (inactive).
With `CN1CCN(c2cc3c(nn2)Oc2ccccc2N3C)CC1`, the “activity, negative = inhibition” value was -7.68% (inactive).
On the same count and under the same terms, as for `O=C(O)Cc1ccc(-c2ccccc2)cc1`, the figure is -0.963% [at 20.6 µM] (inactive); as for `O=C1CC[C@@H](C(=O)N2CSC[C@H]2C(=O)O)N1` ([pGlu]-[Thz]-OH), -12.5% (inactive).
Same read-out and setting: as for `C[C@H](O)[C@H](O)[C@H]1CNc2nc(N)[nH]c(=O)c2N1`, the figure is 9.58% (inactive).
For `CCCCC[C@H](O)/C=C/[C@@H]1[C@@H](C/C=C\CCCC(=O)O)[C@@H](O)C[C@H]1O`, the Potency result was “inactive”.

The next assay is described as follows: qHTS assay to identify small molecule inhibitors of chordoma cells - UCH-2 (AID 1259356). Also: potency is read from the fitted curve at half-maximal effect. As to activity change, negative = inhibition: % is scaled to controls: 0 for no effect and ±100 for the full control effect. The following applies: UCH-2 chordoma viability, CellTiter-Glo ATP luminescence, 48 h; series mostly up to 46.1 µM; activity change, negative = inhibition: at the top concentration.
As to `CC(=O)[C@]1(O)Cc2c(O)c3c(c(O)c2[C@@H](O[C@H]2C[C@H](N)[C@H](O)[C@H](C)O2)C1)C(=O)c1c(O)cccc1C3=O`, the Potency is 20.6 µM (active).
The same measure, in the same setting: under `CC1(C)[C@@H](O)CC[C@]2(C)[C@H]3C(=O)C=C4[C@@H]5C[C@@](C)(C(=O)O)CC[C@]5(C)CC[C@@]4(C)[C@]3(C)CC[C@@H]12` stands “inactive”.
Turning to `Nc1ccc(O)c(C(=O)O)c1`, the “activity change, negative = inhibition” value was 10.9% (inactive).
Same read-out and setting: under `CC(=O)O[C@H]1C[C@@]2(C)[C@@H](C[C@@H](O)[C@H]3[C@@]4(C)CC[C@@H](O)[C@@H](C)[C@@H]4CC[C@@]32C)/C1=C(\CCC=C(C)C)C(=O)O` stands -3.81% (inactive); under `CC(C(=O)O)c1ccc2c(c1)[nH]c1ccc(Cl)cc12` (configuration not stated), 6.87% (inactive).
Turning to `COc1cc(/C=C/C(=O)CC(=O)/C=C/c2ccc(O)c(OC)c2)ccc1O`, the Potency result is “inactive”.
Take `CO[C@H]1C[C@@H]2CC[C@@H](C)[C@@](O)(O2)C(=O)C(=O)N2CCCC[C@H]2C(=O)O[C@H]([C@H](C)C[C@@H]2CC[C@@H](O)[C@H](OC)C2)CC(=O)[C@H](C)C=C(C)[C@@H](O)[C@@H](OC)C(=O)[C@H](C)C[C@H](C)/C=C/C=CC=C1C`: the Potency entry is “inactive”.
On the same count and under the same terms, under `C[S+](CC[C@H](N)C(=O)O)C[C@H]1O[C@@H](n2cnc3c(N)ncnc32)[C@H](O)[C@@H]1O` (some centres not stated) stands “inactive”.
For `CC1(C)[C@@H](O[C@H]2O[C@H](C(=O)O)[C@@H](O)[C@H](O)[C@H]2O[C@@H]2O[C@H](C(=O)O)[C@@H](O)[C@H](O)[C@H]2O)CC[C@]2(C)[C@H]3C(=O)C=C4[C@@H]5C[C@@](C)(C(=O)O)CC[C@]5(C)CC[C@@]4(C)[C@]3(C)CC[C@@H]12`, the “activity change, negative = inhibition” value is 13.7% (inactive).
Still for that read-out and setting: as for `CC1(C)S[C@@H]2[C@H](NC(=O)[C@H](NC(=O)N3CCN(S(C)(=O)=O)C3=O)c3ccccc3)C(=O)N2[C@H]1C(=O)O`, the figure is 0.561% (inactive).
The same measure, in the same setting: as for `CC1(C)S[C@@H]2[C@H](NC(=O)[C@H](N)c3ccc(O)cc3)C(=O)N2[C@H]1C(=O)O`, the figure is -4.31% (inactive).
On to `CC[C@H]1OC(=O)[C@H](C)C(=O)[C@H](C)[C@@H](O[C@@H]2O[C@H](C)C[C@H](N(C)C)[C@H]2O)[C@](C)(OC)C[C@@H](C)C(=O)[C@H](C)[C@H]2N(CCCCn3cnc(-c4cccnc4)c3)C(=O)O[C@]12C`, for which the Potency result was “inactive”.
On the same count and under the same terms, under `Cc1onc(-c2c(F)cccc2Cl)c1C(=O)N[C@@H]1C(=O)N2[C@@H]1SC(C)(C)[C@@H]2C(=O)O` stands “inactive”; under `O=C(O)COc1ccc(C(=O)c2cccs2)c(Cl)c1Cl`, “inactive”.
As for `COc1cc(/C=C/C(=O)N2CCN(CC(=O)N3CCCC3)CC2)cc(OC)c1OC`, the “activity change, negative = inhibition” value is -0.0458% (inactive).
On to `C=C(Nc1ccc(OCC)cc1)Nc1ccc(OCC)cc1`, for which the Potency entry was “inactive”.
For the compound `C=CCN1C(=O)C(CC(C)C)NC1=S` (configuration not stated), the Potency entry was “inactive”.
Take `COC(=O)[C@H]1[C@H]2C[C@@H]3c4[nH]c5cc(OC)ccc5c4CCN3C[C@H]2C[C@@H](OC(=O)/C=C/c2cc(OC)c(OC)c(OC)c2)[C@@H]1OC`: the “activity change, negative = inhibition” value is -4.58% [at 20.6 µM] (inactive).
Take `O=C(O)[C@H](O)[C@@H](O)[C@H](O)[C@H](O)CO`: the Potency result is “inactive”.
Same read-out and setting: under `CCCCCC[C@@H](O)C/C=C\CCCCCCCC(=O)O` stands “inactive”.
Same read-out and setting: under `CN1[C@@H]2CC[C@H]1CC(OC(=O)C(CO)c1ccccc1)C2` (some centres not stated) stands “inactive”; under `CC[C@H]1OC(=O)[C@H](C)[C@@H](O[C@H]2C[C@@](C)(OC)[C@@H](O)[C@H](C)O2)[C@H](C)[C@@H](O[C@@H]2O[C@H](C)C[C@H](N(C)C)[C@H]2O)[C@](C)(O)C[C@@H](C)C(=O)[C@H](C)[C@@H](O)[C@]1(C)O`, “inactive”.
Consider `O=C(O)[C@H](CC(=O)N1C[C@H]2CCCC[C@H]2C1)Cc1ccccc1`, for which the “activity change, negative = inhibition” value was -19.7% (inactive).
For the compound `CC1(C)C[C@@H]1C(=O)N/C(=C\CCCCSC[C@H](N)C(=O)O)C(=O)O`, the Potency entry is “inactive”.
For `COc1cc(CNC(=O)CCCC/C=C/C(C)C)ccc1O`, the “activity change, negative = inhibition” value was 10% (inactive).
Regarding `CN1CCN(c2cc3c(nn2)Oc2ccccc2N3C)CC1`, the “activity change, negative = inhibition” value is -5.17% (inactive).
`CN1[C@@H]2CC[C@H]1CC(OC(c1ccccc1)c1ccccc1)C2` (some centres not stated): the Potency entry is “inactive”.
Take `O=C(O)Cc1ccc(-c2ccccc2)cc1`: the “activity change, negative = inhibition” value was 3.73% [at 20.6 µM] (inactive).
On the same count and under the same terms, as for `O=C1CC[C@@H](C(=O)N2CSC[C@H]2C(=O)O)N1` ([pGlu]-[Thz]-OH), the figure is 12.6% (inactive).
The same measure, in the same setting: under `C[C@H](O)[C@H](O)[C@H]1CNc2nc(N)[nH]c(=O)c2N1` stands 10.4% (inactive).
As to `CCCCC[C@H](O)/C=C/[C@@H]1[C@@H](C/C=C\CCCC(=O)O)[C@@H](O)C[C@H]1O`, the Potency entry was “inactive”.
